A short description of assay [1]: anti-His antibody binders, primary screen, artefact control for SMM control protein annotation, biochemical, small-molecule microarray, 635 nm fluorescence (AID 1128).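 Further: score merges feature fluorescence with signal-to-noise for each printed compound spot.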 The note with it: anti-His Alexa647 antibody binding, higher = more signal.
In assay [2] the test system is Human papillomavirus type 1a E7 protein (residues 1-88). Description: HPV1a E7 small-molecule binders, primary screen, biochemical, small-molecule microarray, residues 1-88, 635 nm (AID 1129). Particulars: small-molecule microarray binding, fluorescence 635 nm; higher = more signal.
The target of assay [3] is Focal adhesion kinase 1 (Homo sapiens) (UniProt Q05397). As to the kind of experiment: small-molecule microarray binders of FAK, primary screen, biochemical, 635/667 nm fluorescence, BSA, DTT (AID 1130).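 Further: composite of spot emission at 667 nm and signal to noise over triplicate slides.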 Particulars: PTK2 binding, 635 nm fluorescence, higher = more signal.
Chain of Focal adhesion kinase 1 (Homo sapiens) (Q05397 whole entry, looked up): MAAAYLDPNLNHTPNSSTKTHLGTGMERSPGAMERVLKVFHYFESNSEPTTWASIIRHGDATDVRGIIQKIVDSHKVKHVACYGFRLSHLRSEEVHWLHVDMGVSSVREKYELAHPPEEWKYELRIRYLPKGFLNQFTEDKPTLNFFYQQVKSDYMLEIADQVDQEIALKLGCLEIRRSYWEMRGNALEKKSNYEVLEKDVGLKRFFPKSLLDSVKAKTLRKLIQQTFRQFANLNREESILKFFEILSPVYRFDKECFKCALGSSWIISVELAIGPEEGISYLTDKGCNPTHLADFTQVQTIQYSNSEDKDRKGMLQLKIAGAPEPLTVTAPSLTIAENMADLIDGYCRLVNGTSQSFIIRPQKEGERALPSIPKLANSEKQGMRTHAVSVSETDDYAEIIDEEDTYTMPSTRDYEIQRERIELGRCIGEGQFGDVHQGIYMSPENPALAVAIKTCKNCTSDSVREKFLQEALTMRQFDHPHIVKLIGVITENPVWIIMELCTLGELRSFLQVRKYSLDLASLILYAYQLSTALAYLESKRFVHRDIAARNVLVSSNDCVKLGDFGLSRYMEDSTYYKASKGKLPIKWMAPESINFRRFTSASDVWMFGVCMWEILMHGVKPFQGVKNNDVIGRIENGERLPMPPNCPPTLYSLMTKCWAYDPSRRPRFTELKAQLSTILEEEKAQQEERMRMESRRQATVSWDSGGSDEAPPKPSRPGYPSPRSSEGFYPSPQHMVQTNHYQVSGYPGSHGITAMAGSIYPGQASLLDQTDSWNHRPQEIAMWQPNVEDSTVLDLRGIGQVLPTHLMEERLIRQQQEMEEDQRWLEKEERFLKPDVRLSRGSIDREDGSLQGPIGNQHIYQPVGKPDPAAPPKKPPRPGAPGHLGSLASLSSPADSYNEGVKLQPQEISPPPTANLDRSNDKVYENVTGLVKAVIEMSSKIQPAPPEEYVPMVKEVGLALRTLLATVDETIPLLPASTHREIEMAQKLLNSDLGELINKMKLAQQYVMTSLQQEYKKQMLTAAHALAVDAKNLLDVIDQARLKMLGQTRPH
The test system of assay [4] is Fibrinogen (Alexa647-labelled). Description: fibrinogen binders on compound microarrays, profiling panel, artefact control for SMM control-protein annotation, biochemical, small-molecule microarray, 635/667 nm fluorescence (AID 1131).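 Further: z-score merges 667 nm fluorescence with per-spot signal-to-noise over triplicate slides.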 Particulars: fibrinogen-A647 binding fluorescence, higher = more signal.
Assay [5] deals with Follistatin (Homo sapiens) (UniProt P19883). Description: follistatin binders on small-molecule microarrays, primary screen, biochemical, small-molecule microarray, 635/667 nm fluorescence (AID 1132). Particulars: FST binding, 635 nm fluorescence, higher = more signal.
Chain of Follistatin (Homo sapiens) (P19883 whole entry, looked up): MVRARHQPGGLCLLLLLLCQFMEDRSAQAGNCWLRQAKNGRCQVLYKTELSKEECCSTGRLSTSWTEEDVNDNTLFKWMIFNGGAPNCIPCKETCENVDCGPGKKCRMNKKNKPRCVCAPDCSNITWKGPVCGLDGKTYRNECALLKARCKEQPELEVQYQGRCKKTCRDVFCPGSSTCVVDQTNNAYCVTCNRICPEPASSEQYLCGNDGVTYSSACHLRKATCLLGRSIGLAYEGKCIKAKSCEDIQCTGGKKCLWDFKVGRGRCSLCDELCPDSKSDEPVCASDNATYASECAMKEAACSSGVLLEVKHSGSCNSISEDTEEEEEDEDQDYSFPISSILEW
In assay [6] the target is Fibroblast growth factor 2 (Homo sapiens) (UniProt P09038). As to the kind of experiment: FGF2 binders on small-molecule microarrays, primary screen, biochemical, small-molecule microarray, 635/667 nm fluorescence (AID 1133). Particulars: small-molecule microarray binding, FGF2, fluorescence 635/667; higher = more signal.
Chain of Fibroblast growth factor 2 (Homo sapiens) (P09038 whole entry, looked up): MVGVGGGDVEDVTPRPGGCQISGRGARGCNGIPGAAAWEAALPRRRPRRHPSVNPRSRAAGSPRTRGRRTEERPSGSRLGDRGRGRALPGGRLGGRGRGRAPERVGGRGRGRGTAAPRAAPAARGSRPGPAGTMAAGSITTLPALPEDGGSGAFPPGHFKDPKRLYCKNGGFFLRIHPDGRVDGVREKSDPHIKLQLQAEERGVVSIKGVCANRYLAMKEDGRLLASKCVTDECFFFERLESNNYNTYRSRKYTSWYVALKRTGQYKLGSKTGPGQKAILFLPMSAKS
The nature of assay [7]: mitochondrial membrane potential change in A549 cells, profiling panel, cell-based, JC-1 fluorescence, basal, 24 h, 100 nL (AID 1138).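 Further: A549 lung adenocarcinoma cells under basal conditions with no added stimulus; test concentration not given here.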 Particulars: higher = more signal.
The subject of assay [8] is Lefty1. Description: Lefty1 binders on small-molecule microarrays, primary screen, biochemical, small-molecule microarray, 635/667 nm fluorescence (AID 1139). The note with it: small-molecule microarray binding, fluorescence 635/667; higher = more signal.
Assay [9] deals with wheat germ agglutinin (Triticum aestivum), Alexa647-labelled. Description: wheat germ agglutinin binders on compound microarrays, profiling panel, artefact control for SMM control-protein annotation, biochemical, small-molecule microarray, 635/667 nm fluorescence (AID 1140).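 Further: score merges 667 nm feature emission with signal to noise over triplicate slides.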 Particulars: WGA-A647 binding, 635 nm fluorescence, higher = more signal.
Assay [10] concerns the target Luciferin 4-monooxygenase (Photinus pyralis) (UniProt P08659). As to the kind of experiment: firefly luciferase enzyme inhibitors, primary screen, biochemical, luminescence, purified enzyme, 2006 set (AID 1141).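 Further: cell-free assay with purified firefly luciferase at 100 ng per well in PBS; test concentration not given here.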 Particulars: SteadyGlo luminescence, 30 min, higher = more signal, called active from +8 up or from −8 down.
The test system of assay [11] is Wnt5a (protein binding on small-molecule microarray). Description: Wnt5a binders on small-molecule microarray, primary screen, biophysical, 635/667 nm fluorescence (AID 1142).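 Further: fluorescence read at 667 nm with signal to noise per printed feature.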 The note with it: 635 nm fluorescence, higher = more signal.
Assay [12] in a line: cell viability in Huh7 cells, primary screen, cytotoxicity control for HCV replication inhibitor project, CellTiter-Glo luminescence, basal, 48 h (AID 1143).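 Further: Huh7 hepatoma cells carrying a hepatitis C replication reporter with no stimulus; test concentration not given here.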 The note with it: Huh7 HCV replicon, higher = more signal, called active from +8 up or from −8 down.
The nature of assay [13]: P. aeruginosa biofilm formation inhibitors, primary screen, PAO1 strain, BacTiter-Glo luminescence, LB-PBS (AID 1144). Particulars: 12 h, higher = more signal.
Assay [14] is described as follows: CREB reporter modulators without forskolin, primary screen, cell-based, PC12, CRE-LacZ reporter, unstimulated (AID 1145). Particulars: no forskolin, luminescence, 4.5 h, higher = more signal, called active from +8 up or from −8 down.
Assay [15] can be described thus: CREB reporter modulators under forskolin, primary screen, cell-based, PC12, CRE-LacZ reporter, forskolin-stimulated (AID 1146).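 Further: PC12 cells with 6xCRE LacZ reporter stimulated by forskolin 10 µM; beta-galactosidase reporter signal reflecting CREB driven transcription.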 The note with it: luminescence, 4.5 h, higher = more signal, called active from +8 up or from −8 down.
Assay [16] concerns the target Streptavidin (Streptomyces avidinii) (UniProt P22629). As to the kind of experiment: streptavidin binders on small-molecule microarray, primary screen, artefact control for SMM compound annotation, biophysical, 635/667 nm fluorescence (AID 1147).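 Further: signal reflects streptavidin binding to arrayed compounds as a control protein.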 Particulars: streptavidin binding, higher = more signal.
Assay [17] is described as follows: small-molecule binders of probe aInhba, primary screen, biochemical, small-molecule microarray, 635/667 nm fluorescence (AID 1148).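 Further: score merges 667nm spot fluorescence with signal-to-noise for antibody binding to printed compounds.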 The note with it: higher = more signal.
In assay [18] the target is Torsin-1A (Homo sapiens) (UniProt O14656). As to the kind of experiment: torsin A binders from cell lysate, primary screen, small-molecule microarray, wild-type, 635/667 nm (AID 1149). Particulars: COS7 hTOR1A-WT lysate, 635 nm fluorescence, higher = more signal.
Chain of Torsin-1A (Homo sapiens) (O14656 whole entry, looked up): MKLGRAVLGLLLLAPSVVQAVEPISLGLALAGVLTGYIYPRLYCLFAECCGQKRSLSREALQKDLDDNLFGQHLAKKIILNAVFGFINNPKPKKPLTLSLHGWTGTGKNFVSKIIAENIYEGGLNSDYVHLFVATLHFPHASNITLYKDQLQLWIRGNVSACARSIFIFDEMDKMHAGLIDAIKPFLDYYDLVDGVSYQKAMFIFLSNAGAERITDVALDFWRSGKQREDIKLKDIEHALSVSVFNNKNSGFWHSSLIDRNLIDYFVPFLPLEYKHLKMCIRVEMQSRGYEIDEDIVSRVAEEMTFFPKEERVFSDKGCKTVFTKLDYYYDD
The target is the same in assay [19]. As to the kind of experiment: small-molecule binders of mutant TOR1A in lysate, primary screen, cell lysate, small-molecule microarray, COS7 lysate, 635/667 nm fluorescence (AID 1150).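 Further: score pools 667 nm emission and signal to noise measuring lysate protein binding.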 The note with it: COS7 hTOR1A mutant lysate, 635 nm fluorescence, higher = more signal.
For assay [20], the system named is Sonic hedgehog protein (Shh). Description: small-molecule binders of Shh protein, primary screen, biochemical, small-molecule microarray, 635/667 nm fluorescence (AID 1151).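 Further: Shh protein binding to compounds spotted on small-molecule microarray slides; score combines spot fluorescence intensity with signal-to-noise across triplicate slides.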 The note with it: small-molecule microarray binding, 635 nm fluorescence; higher = more signal.

Activity calls are given as the source filed them. Unless noted, how the calls were made is not given here.

Chain of Luciferin 4-monooxygenase (Photinus pyralis) (P08659 whole entry, looked up): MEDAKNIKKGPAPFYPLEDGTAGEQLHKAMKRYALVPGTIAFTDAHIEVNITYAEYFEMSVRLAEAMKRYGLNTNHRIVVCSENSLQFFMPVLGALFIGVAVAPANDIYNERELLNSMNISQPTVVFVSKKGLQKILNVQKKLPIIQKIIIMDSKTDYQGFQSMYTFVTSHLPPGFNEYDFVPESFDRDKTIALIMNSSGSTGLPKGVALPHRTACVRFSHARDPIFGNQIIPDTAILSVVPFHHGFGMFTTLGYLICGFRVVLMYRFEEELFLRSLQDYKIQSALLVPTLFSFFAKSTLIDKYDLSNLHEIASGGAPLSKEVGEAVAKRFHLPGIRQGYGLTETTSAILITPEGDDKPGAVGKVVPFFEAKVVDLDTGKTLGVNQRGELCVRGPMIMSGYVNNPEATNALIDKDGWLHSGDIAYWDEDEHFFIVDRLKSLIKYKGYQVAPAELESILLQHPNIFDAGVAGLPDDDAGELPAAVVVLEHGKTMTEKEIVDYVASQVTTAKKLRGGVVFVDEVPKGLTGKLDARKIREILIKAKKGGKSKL
Chain of Streptavidin (Streptomyces avidinii) (P22629 whole entry, looked up): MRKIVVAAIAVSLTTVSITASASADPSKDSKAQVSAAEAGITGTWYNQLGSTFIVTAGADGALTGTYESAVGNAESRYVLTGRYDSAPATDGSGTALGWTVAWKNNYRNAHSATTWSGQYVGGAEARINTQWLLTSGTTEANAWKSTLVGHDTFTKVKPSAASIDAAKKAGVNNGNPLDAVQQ

Consider `[N-]=[N+]=NCc1ccccc1[C@H]1OC(c2ccc(OCCCO)cc2)=N[C@@]1(Cc1ccccc1N=[N+]=[N-])C(=O)NCCN1CCOCC1`, for which the composite z-score was found to be 2.01 in assay [1]; 1.27 in assay [2]; 0.387 in [3]; 0.981 in [4]; 1.27 in [5]; 0.939 in [6]. Besides, the composite z-score in assay [8] was 0.631; in assay [9], 1.2; in [11], 0.853; in [16] it was 1.37; in assay [17], 0.0657; in assay [18] it was -0.161. In addition, the values for the composite z-score in [19] and in assay [20] were 1.04 and 0.271, respectively. The z-score in [7] is 1.57; in [10] it was -2.69 (inactive); in [12] it was -2.28 (inactive); in [13], 0.28 (inactive); in assay [14], 0.162 (inactive); in assay [15] it was -0.542 (inactive).
In the case of `COCCOC(=O)N1C(=O)[C@@]2(c3cc(C#Cc4ccc(OC)cc4)ccc31)[C@H](C(N)=O)[C@H]1C(=O)O[C@H](c3ccccc3)[C@H](c3ccccc3)N1[C@@H]2c1ccc(OCCO)cc1`, the composite z-score in assay [1] turned out to be 1.71; in assay [2], 1.21; in assay [3], 0.398; in assay [4], 0.898; in [5] it was 1.28; in assay [6], 1.55. Also, the composite z-score in assay [8] came to 0.997; in assay [9] it was 0.695; in assay [11], 0.608; in [16] it was 0.741; in assay [17], 0.267; in assay [18] it was 0.534. Besides, the composite z-score was 0.424 in [19] and 1.66 in [20]. For the same compound, the z-score in [7] was -1.96; in [10], -0.297 (inactive); in assay [12], -4.52 (inactive); in [13], -0.637 (inactive); in assay [14], -0.598 (inactive); in [15] it was -0.164 (inactive).
Regarding `C#CCNS(=O)(=O)N(C)C`, the composite z-score was found to be 0.446 in [1]; 0.928 in assay [2]; 0.17 in [3]; 0.276 in [4]; 0.103 in assay [5]; 0.203 in assay [6]. Also, the composite z-score in assay [8] was 0.643; in [9] it was 0.0088; in assay [11], -0.006; in [16] it was 0.0573; in [17], -0.222; in assay [18] it was 0.073. Moreover, the values for the composite z-score in assay [19] and in [20] were 0.0442 and 0.666, respectively. For the same compound, the z-score is 0.497 in [7]; 0.991 (inactive) in assay [10]; 0.251 (inactive) in assay [12]; -0.441 (inactive) in assay [13]; -0.882 (inactive) in assay [14]; 0.526 (inactive) in [15].
For the compound `CC1C=C(CCCO)C=C(C(=O)OCCS(C)(=O)=O)C(C(=O)OCCS(C)(=O)=O)=CN1Cc1cccc(OC(F)(F)F)c1` (stereo not given), the composite z-score in assay [1] is 1; in [2] it was 0.799; in assay [3], -0.0696; in assay [4], 1.02; in [5] it was 0.0361; in [6] it was -0.356. Further, the composite z-score in assay [8] is -0.309; in assay [9] it was 0.785; in assay [11], 0.0382; in assay [16], 1.28; in assay [17], 0.288; in [18], 0.887. Also, the composite z-score in assay [19] is 0.893; in assay [20], -0.0368. The z-score in [7] was 0.848; in assay [10], -0.234 (inactive); in [12], -0.911 (inactive); in assay [13] it was -0.846 (inactive); in assay [14] it was -0.364 (inactive); in assay [15], 0.56 (inactive).
On to `COC(=O)[C@@]1(Cc2ccc(OC)cc2)[C@H]2c3cc(C(=O)N4CCCC4)n(CCc4ccc(O)c(OC)c4)c3C[C@H]2CN1C(=O)c1ccccc1`, for which the composite z-score in [1] was 0.772; in [2], 0.23; in [3], 0.717; in assay [4] it was 0.219; in [5], -0.625; in assay [6], -0.46. Moreover, the composite z-score in assay [8] is -1.78; in assay [9], 0.0523; in assay [11], 0.0928; in [16], 0.199; in assay [17], 0.12; in [18] it was 0.168. For the same compound, the values for the composite z-score in assay [19] and in assay [20] were 0.774 and -0.909, respectively. The z-score is -0.0583 in assay [7]; 0.551 (inactive) in assay [10]; -0.666 (inactive) in assay [12]; -0.414 (inactive) in [13]; 2.5 (inactive) in assay [14]; 1.04 (inactive) in assay [15].
`CO[C@H]1O[C@H](CO)[C@@H](OC(=O)Nc2cccc(F)c2)[C@H](OC(=O)Nc2ccc3c(c2)OCO3)[C@H]1OC(=O)Nc1ccc2c(c1)OCO2`: the composite z-score in [1] was 1.62; in [2], 1.26; in assay [3] it was 0.807; in [4] it was 0.884; in assay [5], 1.32; in assay [6], 0.819. Moreover, the composite z-score in assay [8] is 0.9; in assay [9], 1.15; in assay [11], 0.146; in [16], -0.0782; in assay [17], 0.0155; in [18], 0.967. Moreover, the composite z-score in assay [19] is 1.2; in assay [20], 1.52. Also, the z-score was -0.358 in [7]; -5.24 (inactive) in assay [10]; -2.58 (inactive) in assay [12]; -0.905 (inactive) in assay [13]; 0.195 (inactive) in [14]; -0.724 (inactive) in assay [15].
For `COC(=O)[C@@]1(Cc2ccccc2)[C@H]2c3cc(C(=O)N4CCCC4)n(CCO)c3C[C@H]2CN1C(=O)c1ccccc1`, the composite z-score in assay [1] came out at 0.931; in [2], 0.992; in assay [3], 0.747; in assay [4] it was 0.488; in [5] it was 0.961; in [6] it was 0.0586. For the same compound, the composite z-score in assay [8] was -0.493; in assay [9], 1.12; in assay [11] it was 1.42; in [16], 1.97; in [17] it was 1.4; in assay [18] it was 3.21. Besides, the results for the composite z-score in [19] and in assay [20] were 3.41 and -1.01, respectively. Further, the z-score in assay [7] is 0.841; in [10] it was 0.891 (inactive); in [12], -1.08 (inactive); in assay [13], 0.0984 (inactive); in assay [14], -0.189 (inactive); in [15] it was 0.0581 (inactive).
`O=C1c2ccccc2[C@](Cc2ccccc2I)(C(=O)NC2CC2)[C@H](c2ccc(CO)cc2)N1Cc1ccccc1Cl`: the composite z-score was determined as 1.07 in assay [1]; 1.17 in [2]; 0.344 in assay [3]; 0.0468 in assay [4]; 1.23 in assay [5]; 1.6 in assay [6]. The composite z-score is 0.0036 in assay [8]; 0.86 in [9]; 0.805 in [11]; 0.191 in [16]; 0.168 in assay [17]; 0.501 in assay [18]. Besides, the composite z-score in assay [19] was 1.04; in assay [20], 1. The z-score in assay [7] was 0.756; in assay [10], -0.0487 (inactive); in assay [12] it was -0.77 (inactive); in [13], 0.167 (inactive); in assay [14] it was 0.468 (inactive); in [15], -0.159 (inactive).
With `C=CCOC(=O)[C@@H]1[C@H]2C(=O)O[C@H](c3ccccc3)[C@H](c3ccccc3)N2[C@H](c2ccc(OCCOC(=O)[C@@H]3C[C@@H]4C(=O)N5CCC[C@H]5C(=O)N4[C@@H]3c3cccc(OCCO)c3)cc2)[C@@]12C(=O)Nc1ccc(I)cc12`, the composite z-score in assay [1] stood at 1.16; in [2], 1.07; in assay [3] it was 0.468; in assay [4] it was 0.4; in assay [5], 1.43; in assay [6] it was 1.92. The composite z-score in assay [8] was 1.42; in assay [9], 0.504; in assay [11] it was 0.667; in assay [16], 0.161; in [17], -0.0221; in assay [18], 0.85. The composite z-score in [19] stood at 0.623; in assay [20], 2.01. Also, the z-score in assay [7] is -1.17; in [10], 1.13 (inactive); in assay [12] it was -1.77 (inactive); in assay [13], -0.49 (inactive); in assay [14], -1.2 (inactive); in assay [15], -0.725 (inactive).

These data come from PubChem BioAssay.
